Laboratory results as given in PubChem BioAssay (EPA / NIEHS).
“And” between values parts separate entries of the source, which are not always exact repeats. Equal values may be shown once. Records with an inconclusive call do not appear. Some structures have more than one record in an assay (separate samples or runs), and their calls can disagree. The source made the active and inactive calls. How the source made its calls, unless noted: active means hit-call score of the fitted dose curve at least 0.9, where 1 is the maximum; inactive means score below 0.9.

Columns and labels:
[1] = read-out: Monocyte Chemoattractant Protein-1 (MCP1), CCL2 (gene 6347); assay: BSK_SAg_MCP1: BioMAP Diversity Plus: SAg Assay for Monocyte Chemoattractant Protein-1 (MCP1) Biomarker Activity (AID 2283090); details: primary human HUVEC with PBMC; actives raise or lower the signal
Method in brief: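 Values derive from bidirectional fitting of ELISA-measured MCP1 against DMSO controls. Readings were taken 24 h after dosing human vascular endothelial cells co-cultured with peripheral blood mononuclear cells under superantigen stimulation.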

[2] = read-out: E-selectin (Homo sapiens) (UniProt P16581); assay: BSK_SAg_Eselectin: BioMAP Diversity Plus: SAg Assay for Eselectin Biomarker Activity (AID 2283091); details: primary human HUVEC with PBMC; actives raise or lower the signal
Method in brief: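 E-selectin ELISA readout at 24 h post-dosing in human umbilical vein endothelial cell/PBMC co-culture; gain or loss of signal fitted relative to DMSO baseline.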

[3] = read-out: Monokine induced gamma interferon (MIG), CXCL9 (gene 4283); assay: BSK_SAg_MIG: BioMAP Diversity Plus: SAg Assay for Monokine induced gamma interferon (MIG) Biomarker Activity (AID 2283092); details: primary human HUVEC with PBMC; actives raise or lower the signal
Method in brief: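 HUVEC plus human PBMC co-culture, chemicals dosed and MIG (CXCL9) quantified by ELISA at 24 h. Bidirectional curve fitting against DMSO as negative control and baseline, so both gain and loss of signal count as activity.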

[4] = BSK_SAg_PBMCCytotoxicity: PBMC Cytotoxicity Assessment in the BioMAP Diversity Plus: SAg Assay (AID 2283093); details: primary human HUVEC with PBMC;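 further: PBMC viability measured as Alamar Blue reduction fluorescence at 546/580 nm; fitted both ways against DMSO so a hit may be loss or gain of signal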;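 on AC50: PBMC superantigen activated with SEB plus TSST-1 one hour after compound addition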
Method in brief: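 Alamar Blue reduction (6 h, ex/em 546/580 nm) read after 90 h culture of PBMC pre-dosed 1 h then stimulated with SEB plus TSST-1, 20 ng/mL each. Gain or loss of signal fitted relative to DMSO.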

[5] = read-out: Interleukin-8 (IL8), CXCL8 (gene 3576); assay: BSK_SAg_IL8: BioMAP Diversity Plus: SAg Assay for Interleukin-8 (IL8) Biomarker Activity (AID 2283094); details: primary human HUVEC with PBMC; actives raise or lower the signal
Method in brief: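 HUVEC/PBMC co-culture, 24 h post-dose; IL-8 by ELISA. Gain or loss of signal fitted bidirectionally vs DMSO baseline.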

[6] = BSK_SAg_Proliferation: Cell Proliferation Assessment in the BioMAP Diversity Plus: SAg Assay (AID 2283095); details: primary human HUVEC with PBMC;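 further: relative cell number as total protein by SRB absorbance in sub-confluent culture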
Method in brief: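 HUVEC/PBMC co-culture, 96-well. TCA-fixed (10%), 0.1% SRB stain, A560 at 96 h. Protein content used as viability readout; bidirectional fitting vs DMSO control.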

[7] = BSK_SAg_SRB: Viability Assessment in the BioMAP Diversity Plus: SAg Assay (AID 2283096); details: primary human HUVEC with PBMC;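 further: cells read one day after compound addition; hits may be either gain or loss of signal compared with DMSO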
Method in brief: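 SRB absorbance at 560 nm served as the viability read-out. Cells (HUVEC plus peripheral blood mononuclear cells) were TCA-fixed and stained 24 h post-dosing; activity fitted in both directions against DMSO controls.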

[8] = molecular target: Cytochrome P450 3A4 (Homo sapiens) (UniProt P08684); assay: NVS_ADME_hCYP3A4: NovaScreen (NVS) CYP450-related Enzyme Activity (ADME) Assay for human CYP3A4 (AID 2283110; active means hit-call score of the fitted dose curve at least 0.9, where 1 is the maximum)
Cytochrome P450 3A4 (Homo sapiens), sequence (P08684 whole entry, looked up): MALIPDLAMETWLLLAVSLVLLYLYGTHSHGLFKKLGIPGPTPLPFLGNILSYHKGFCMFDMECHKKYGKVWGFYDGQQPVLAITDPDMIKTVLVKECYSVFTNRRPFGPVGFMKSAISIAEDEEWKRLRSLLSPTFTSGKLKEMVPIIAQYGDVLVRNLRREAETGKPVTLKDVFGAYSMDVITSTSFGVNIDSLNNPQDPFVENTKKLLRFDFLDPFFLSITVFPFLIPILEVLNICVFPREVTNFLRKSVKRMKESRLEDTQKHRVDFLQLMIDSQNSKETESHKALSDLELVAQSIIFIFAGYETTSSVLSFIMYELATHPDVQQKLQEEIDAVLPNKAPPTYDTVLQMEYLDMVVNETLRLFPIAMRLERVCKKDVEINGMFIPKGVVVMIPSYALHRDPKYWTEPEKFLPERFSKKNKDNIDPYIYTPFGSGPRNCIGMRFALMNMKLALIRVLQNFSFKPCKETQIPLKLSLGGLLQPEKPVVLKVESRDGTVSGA
Method in brief: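 Compounds screened in duplicate at 10 uM, with follow-up concentration-response for actives, against insect-cell-expressed recombinant enzyme. Activity read by fluorescence 0.33 h after dosing; loss of signal versus acetonitrile control indicates inhibition.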

[9] = molecular target: human CYP2D6, CYP2D6 (gene 1565) (UniProt P10635); assay: NVS_ADME_hCYP2D6: NovaScreen (NVS) CYP450-related Enzyme Activity (ADME) Assay for human CYP2D6 (AID 2283107; active means hit-call score of the fitted dose curve at least 0.9, where 1 is the maximum)
human CYP2D6, CYP2D6 (gene 1565), sequence (P10635 whole entry, looked up): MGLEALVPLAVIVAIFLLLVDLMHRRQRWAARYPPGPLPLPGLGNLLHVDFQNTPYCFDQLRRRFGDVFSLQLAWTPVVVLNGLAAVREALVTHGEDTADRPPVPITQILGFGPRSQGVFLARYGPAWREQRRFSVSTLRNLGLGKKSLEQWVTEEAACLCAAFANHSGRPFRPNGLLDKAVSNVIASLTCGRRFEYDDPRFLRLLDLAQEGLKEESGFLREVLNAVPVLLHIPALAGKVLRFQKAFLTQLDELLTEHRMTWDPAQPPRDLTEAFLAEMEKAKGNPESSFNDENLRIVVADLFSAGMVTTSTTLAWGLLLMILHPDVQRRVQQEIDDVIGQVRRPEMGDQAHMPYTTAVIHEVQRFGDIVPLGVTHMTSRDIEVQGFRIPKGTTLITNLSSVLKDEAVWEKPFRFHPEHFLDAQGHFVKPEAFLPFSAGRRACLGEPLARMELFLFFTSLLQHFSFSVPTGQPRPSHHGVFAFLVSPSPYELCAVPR
Method in brief: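 Fluorescence intensity read 1 h post-dosing; insect-cell-expressed recombinant protein with fluorogenic substrate, no cells. Activity is scored as signal loss relative to acetonitrile baseline, first at a single 10 uM concentration in duplicate, then as concentration series for confirmed actives.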

[10] = molecular target: human CYP2C9, CYP2C9 (gene 1559) (UniProt P11712); assay: NVS_ADME_hCYP2C9: NovaScreen (NVS) CYP450-related Enzyme Activity (ADME) Assay for human CYP2C9 (AID 2283108; active means hit-call score of the fitted dose curve at least 0.9, where 1 is the maximum)
human CYP2C9, CYP2C9 (gene 1559), sequence (P11712 whole entry, looked up): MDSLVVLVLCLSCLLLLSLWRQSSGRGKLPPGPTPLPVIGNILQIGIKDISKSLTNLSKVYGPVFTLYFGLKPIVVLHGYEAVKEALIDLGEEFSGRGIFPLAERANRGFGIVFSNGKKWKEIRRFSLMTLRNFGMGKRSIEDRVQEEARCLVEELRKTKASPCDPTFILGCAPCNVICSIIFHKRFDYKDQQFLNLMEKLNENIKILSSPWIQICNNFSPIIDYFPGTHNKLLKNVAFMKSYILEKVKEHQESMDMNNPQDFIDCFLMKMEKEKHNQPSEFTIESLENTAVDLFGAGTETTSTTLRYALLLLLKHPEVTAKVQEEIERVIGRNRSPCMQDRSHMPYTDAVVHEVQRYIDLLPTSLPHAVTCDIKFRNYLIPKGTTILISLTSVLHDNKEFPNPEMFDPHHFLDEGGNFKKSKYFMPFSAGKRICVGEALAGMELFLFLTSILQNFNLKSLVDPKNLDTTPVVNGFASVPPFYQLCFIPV
Method in brief: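 Fluorescence readout of CYP2C9 activity (SF9-expressed human enzyme) at 0.75 h. The primary screen used 10 uM in duplicate, with concentration-response follow-up for actives; acetonitrile was the negative control.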

Measured: AC50

E-selectin (Homo sapiens), sequence (P16581 whole entry, looked up): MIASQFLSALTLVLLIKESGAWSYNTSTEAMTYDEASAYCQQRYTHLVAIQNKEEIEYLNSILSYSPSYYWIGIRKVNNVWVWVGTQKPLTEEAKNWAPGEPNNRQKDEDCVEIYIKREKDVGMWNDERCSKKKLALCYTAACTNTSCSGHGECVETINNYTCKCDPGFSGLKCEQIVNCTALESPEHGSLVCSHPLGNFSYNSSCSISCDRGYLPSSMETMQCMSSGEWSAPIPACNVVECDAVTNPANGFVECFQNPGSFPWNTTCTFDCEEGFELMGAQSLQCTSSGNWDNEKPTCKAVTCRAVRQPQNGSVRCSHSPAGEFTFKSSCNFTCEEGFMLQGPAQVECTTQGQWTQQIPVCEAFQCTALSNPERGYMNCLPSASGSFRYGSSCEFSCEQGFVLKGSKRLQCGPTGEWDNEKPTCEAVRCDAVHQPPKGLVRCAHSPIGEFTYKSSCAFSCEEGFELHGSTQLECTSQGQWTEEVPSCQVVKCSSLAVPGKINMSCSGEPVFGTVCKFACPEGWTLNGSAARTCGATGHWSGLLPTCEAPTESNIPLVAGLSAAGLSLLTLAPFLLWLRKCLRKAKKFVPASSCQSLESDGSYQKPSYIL

FC(F)(F)C(F)(F)C(F)(F)C(F)(F)C(F)(F)C(F)(F)C(F)(F)I
not listed: [8] | [9] | [10]
inactive: all other assays above

FC(F)(F)C(F)(F)C(F)(F)C(F)(F)C(F)(F)C(F)(F)CC1CO1 (stereo not drawn)
not listed: [8] | [9] | [10]
inactive: all other assays above

CO[Si](OC)(c1ccccc1)c1ccccc1
inactive: [1] | [2] | [3] | [5]
active: [4] 33.8 µM | [6] 20 µM

FC(F)(F)C(F)(F)CNCC(F)(F)C(F)(F)F
inactive: [1] | [2] | [3] | [4] | [5] | [6]

C=CC(=O)OCC(F)(F)C(F)(F)C(F)(F)C(F)(F)COC(=O)C=C
active: [1] 27.9 µM and 25.1 µM | [2] 15.5 µM and 15.3 µM | [3] 20.6 µM and 20.9 µM | [4] 28.9 µM and 30 µM | [5] 16.8 µM and 25 µM | [6] 8.2 µM and 8.47 µM | [7] 44.6 µM and 46.9 µM

FC(F)(F)C(F)(F)C(F)(F)C(F)(F)C(F)(F)C(F)(F)C(F)(F)C(F)(F)F
inactive: [1] | [2] | [3] | [4] | [5] | [6]

C=CC(F)(F)C(F)(F)C(F)(F)C(F)(F)C(F)(F)C(F)(F)C(F)(F)C(F)(F)F
not listed: [8] | [9] | [10]
inactive: all other assays above

CCCCC(CC)COP(=O)(O)OCC(CC)CCCC (stereo not drawn)
not listed: [8] | [9] | [10]
inactive: all other assays above

CCO[Si](CCC(F)(F)C(F)(F)C(F)(F)C(F)(F)C(F)(F)C(F)(F)F)(OCC)OCC
not listed: [8] | [9] | [10]
inactive: all other assays above

CCN(CC)c1ccc2c(C)cc(=O)oc2c1
not listed: [7] | [9] | [10]
inactive: all other assays above

FC(F)(Br)C(F)(F)C(F)(F)C(F)(F)C(F)(F)C(F)(F)Br
not listed: [8] | [9] | [10]
inactive: all other assays above

Nc1ccc([N+](=O)[O-])cc1O
active: [9] 3.87 µM | [10] 3.74 µM
not listed: [7] | [8]
inactive: all other assays above

C=C(C)C(=O)OCC(F)(F)C(F)(F)C(F)(F)F
not listed: [8] | [9] | [10]
inactive: all other assays above

CCCCCCCCCCCCCCCC[N+](C)(C)Cc1ccccc1
active: [1] 2.97 µM | [2] 20 µM | [3] 2.96 µM | [4] 1.17 µM | [5] 10 µM | [6] 0.456 µM | [7] 5.21 µM | [9] 0.401 µM

OCC(F)(F)C(F)(F)C(F)(F)C(F)F
inactive: [1] | [2] | [3] | [4] | [5] | [6]

CC(=O)Nc1ccc(N=Nc2cc(C)ccc2O)cc1
active: [6] 11 µM | [9] 2.96 µM | [8] 5 µM
not listed: [10]
inactive: all other assays above

Oc1ccc(Nc2ccccc2)cc1
inactive: [3] | [5] | [7] | [9]
active: [1] 20 µM | [2] 25.1 µM | [4] 3.57 µM | [6] 3.84 µM | [10] 0.451 µM

O=C(O)C(F)(F)C(F)(F)C(F)(F)C(F)(F)C(F)(F)C(F)(F)C(F)(F)C(F)(F)Cl
inactive: [2] | [3] | [4] | [6]
active: [1] 45.9 µM and 50.4 µM | [5] 48.8 µM and 50.1 µM | [6] 54.5 µM | [7] 48.1 µM and 45.1 µM

O=C(O)C(F)(F)C(F)(F)C(F)F
not listed: [8] | [9] | [10]
inactive: all other assays above

C=CC(=O)OCC(F)(F)C(F)(F)C(F)(F)C(F)(F)C(F)(F)C(F)(F)C(F)(F)F
active: [6] 20 µM
inactive: [1] | [2] | [3] | [4] | [5] | [6] | [7]

O[Si](c1ccccc1)(c1ccccc1)c1ccccc1
active: [1] 32.5 µM | [2] 31 µM | [3] 31.1 µM | [4] 30.5 µM | [5] 20 µM | [6] 32.6 µM | [7] 26.8 µM

O=C(O)C(F)(OC(F)(F)C(F)(OC(F)(F)C(F)(F)C(F)(F)F)C(F)(F)F)C(F)(F)F (stereo not drawn)
not listed: [8] | [9] | [10]
inactive: all other assays above

CCCCOCCOCCOC(=O)CCCCC(=O)OCCOCCOCCCC
active: [10] 3.07 µM
not listed: [7] | [8] | [9]
inactive: all other assays above

Cc1ccc(S(=O)(=O)OCC(F)(F)C(F)(F)C(F)(F)C(F)(F)C(F)(F)C(F)F)cc1
active: [7] 44 µM and 37.4 µM
not listed: [8] | [9] | [10]
inactive: all other assays above

C=C(C)C(=O)OCCC(F)(F)C(F)(F)C(F)(F)C(F)(F)C(F)(C(F)(F)F)C(F)(F)F
not listed: [8] | [9] | [10]
inactive: all other assays above

CCCCCCC(C)OC(=O)CCCCC(=O)OC(C)CCCCCC (stereo not drawn)
not listed: [8] | [9] | [10]
inactive: all other assays above

C=C(C)C(=O)OCC(F)(F)C(F)(F)C(F)(F)C(F)(F)C(F)(F)C(F)(F)C(F)(F)F
not listed: [8] | [9] | [10]
inactive: all other assays above

FC(F)(F)C(F)(F)C(F)(F)C(F)(F)C(F)(F)CCI
active: [6] 44 µM
inactive: [1] | [2] | [3] | [4] | [5] | [6] | [7]

O=S(=O)(OCC(F)F)C(F)(F)F
not listed: [8] | [9] | [10]
inactive: all other assays above

FC1CC(F)(F)C(F)(F)C1(F)F (stereo not drawn)
not listed: [8] | [9] | [10]
inactive: all other assays above

O=C(O)C(F)(F)C(F)(F)OC(F)(F)F
inactive: [1] | [2] | [3] | [4] | [5] | [6]

C#C[C@]1(O)CC[C@H]2[C@@H]3CCc4cc(OC)ccc4[C@H]3CC[C@@]21C
active: [4] 33.4 µM | [6] 30.4 µM
inactive: [1] | [2] | [3] | [5] | [7]

NC(=O)C(F)(F)C(F)(F)C(F)(F)C(F)(F)F
inactive: [1] | [2] | [3] | [4] | [5] | [6] | [7]
active: [6] 30 µM

FC(F)(F)C(F)(F)C(F)(F)C(F)(F)C(F)(F)C(F)(F)C(F)(F)C(F)(F)CCS
not listed: [8] | [9] | [10]
inactive: all other assays above
